Data on 173 sequences can be found in article PMC10668032, “Altered binding affinity of SIX1-Q177R correlates with enhanced WNT5A and WNT pathway effector expression in Wilms tumor”.

Whole data set: some 33,000 sequences, median “e-score” near -0.053, cut for the highest 2% near 0.38. Only a selection was taken, and the highest values are over-represented in it overall.

The assay deals with T1, SIX1 homeodomain (reference allele) (human, UniProt Q15475 108-198).
T1 sequence: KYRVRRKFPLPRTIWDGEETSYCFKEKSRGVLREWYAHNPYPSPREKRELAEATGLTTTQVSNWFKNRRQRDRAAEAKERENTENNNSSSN
The assay is described as follows: universal protein binding microarray; Universal all-10-mer PBM (8x60K, AMADID 030236), 300 nM GST-tagged protein, Alexa Fluor 488 anti-GST; buffer, salt, pH and temperature not stated (as in Berger); high values mean tight binding. The note with it: protein: ivt; tags: N-terminal GST; dsDNA, one strand shown. The procedure, abridged: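 Homeodomains fused to GST were made by in vitro transcription/translation and measured by anti-GST western blot with a recombinant GST standard curve. At 300 nM final concentration, they were applied in duplicate to universal 'all 10-mer' protein binding microarrays (8×60K format).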
Turning to ATACCCGC, the binding signal came out at 0.3787 ± 0.00251 E-score. The figure for CCGATCGG is 0.319 ± 0.0282 E-score; for GAGGGGTA it is 0.257 ± 0.0214 E-score. The figure for TATCCCGA is 0.315 ± 0.0248 E-score; for GGTATCTA it is 0.426 ± 0.0126 E-score. Take GATGATCA: the binding signal is 0.315 ± 0.00602 E-score. The figure for CATGGATA is 0.3 ± 0.00508 E-score. With GATCGGGC the figure was 0.296 ± 0.015 E-score; with GTAGGATA, 0.355 ± 0.00663 E-score; with GGCATATA, 0.29 ± 0.00948 E-score. With ATCGTCTC the figure was 0.304 ± 0.0389 E-score.

In the case of GGGCTATA, the binding signal was 0.2005 ± 0.00146 E-score.

Take GATTACGC: the binding signal stood at 0.225 ± 0.0112 E-score. The figure for TATCAAAA is 0.342 ± 0.1 E-score; for AGGTGTAC it is 0.182 ± 0.0154 E-score; for CATATAGA it is 0.183 ± 0.00672 E-score. With ATCTCGAG the figure was 0.215 ± 0.0177 E-score; with AGCCGGTA, 0.169 ± 0.00673 E-score. The figure for CTCGGATA is 0.375 ± 0.00642 E-score; for ACGTATCT it is 0.339 ± 0.0607 E-score; for CCGATATA it is 0.333 ± 0.0187 E-score.

Turning to AATACCTC, the binding signal was found to be 0.331 ± 0.0598 E-score. Take ATCCCCCG: the binding signal was 0.403 ± 0.00588 E-score.

On to CCATGATC, for which the binding signal is 0.293 ± 0.0102 E-score.

Consider AACGACAC, for which the binding signal is 0.276 ± 0.0085 E-score.

Take AGCCGATC: the binding signal stood at 0.329 ± 0.0103 E-score. The figure for ACGTATCC is 0.377 ± 0.0283 E-score. The figure for ACACCCCT is 0.327 ± 0.0413 E-score; for GTGTGAGA it is 0.245 ± 0.029 E-score; for CGGGGAGA it is 0.182 ± 0.0823 E-score.

In the case of GTATCATA, the binding signal is 0.471 ± 0.013 E-score. The figure for GCCCGATA is 0.33 ± 0.0332 E-score; for CGGTATTA it is 0.368 ± 0.031 E-score. The figure for TACCGATA is 0.375 ± 0.0115 E-score; for TACTATCA it is 0.325 ± 0.0557 E-score; for GCCAATAC it is 0.16 ± 0.00361 E-score.

Turning to GACCCCGA, the binding signal amounted to 0.162 ± 0.0961 E-score. Consider ACCGATCC, for which the binding signal is 0.382 ± 0.0237 E-score.

As to AGACACCC, the binding signal came out at 0.335 ± 0.0199 E-score. With CTGCGATA the figure was 0.342 ± 0.0342 E-score; with GATCGCGA, 0.3375 ± 0.00196 E-score; with CTATCTCA, 0.256 ± 0.0685 E-score. The figure for ATACTAAG is 0.209 ± 0.0591 E-score; for GTATCGGA it is 0.451 ± 0.0142 E-score. Consider CGATCCCC, for which the binding signal came to 0.437 ± 0.041 E-score. The figure for AATAACAC is 0.151 ± 0.0395 E-score. The figure for ACATACCG is 0.162 ± 0.0512 E-score; for GGAGTATA it is 0.319 ± 0.0316 E-score. With ATCTCACA the figure was 0.293 ± 0.0554 E-score; with CCGTATAC, 0.36 ± 0.00586 E-score; with GCGTATCC, 0.369 ± 0.00641 E-score. For the sequence AAATGATA, the binding signal is 0.415 ± 0.0488 E-score.

In the case of AAGATCGC, the binding signal was 0.211 ± 0.00754 E-score. With GAGCGATA the figure was 0.344 ± 0.042 E-score; with AGGTGTCG, 0.399 ± 0.0161 E-score; with ACTGATAG, 0.315 ± 0.0253 E-score. In the case of ATCCCATG, the binding signal turned out to be 0.311 ± 0.0488 E-score. The figure for ACACCGGC is 0.28 ± 0.0468 E-score.

Regarding GGTGTAAC, the binding signal was determined as 0.309 ± 0.00742 E-score.

On to ATCTTCCC, for which the binding signal amounted to 0.174 ± 0.0102 E-score. With CGATGACA the figure was 0.18 ± 0.00711 E-score; with ACGGATCC, 0.386 ± 0.0442 E-score; with ATACACGC, 0.328 ± 0.00888 E-score. Take CAGTAGTA: the binding signal was 0.154 ± 0.00593 E-score.

Consider GATCCCGA, for which the binding signal came out at 0.377 ± 0.0296 E-score. With ATCAGTGG the figure was 0.261 ± 0.0178 E-score. The figure for CGAATACG is 0.2 ± 0.0406 E-score; for ATATCCCC it is 0.457 ± 0.00651 E-score. With CGAGACAC the figure was 0.176 ± 0.0324 E-score; with GGGGATAA, 0.311 ± 0.0718 E-score; with CCCTATCA, 0.429 ± 0.0145 E-score. As for AGGGGATA, the binding signal is 0.425 ± 0.000834 E-score. With GTCGTATA the figure was 0.186 ± 0.0245 E-score; with CATCCGGA, 0.21 ± 0.0635 E-score.

On to AACCCGAT, for which the binding signal was 0.25 ± 0.0182 E-score.

In the case of GATCGGCA, the binding signal was 0.211 ± 0.0237 E-score. With AGATAGTC the figure was 0.172 ± 0.0352 E-score; with GATAGGTA, 0.325 ± 0.00657 E-score. TGATATCA: the binding signal came out at 0.48 ± 0.0111 E-score. AATACGGC: the binding signal was 0.252 ± 0.0178 E-score.

For the sequence AGACCTAT, the binding signal amounted to 0.17 ± 0.0148 E-score.

With ATCATCGG, the binding signal came to 0.365 ± 0.0324 E-score. For the sequence AAATACCT, the binding signal came to 0.173 ± 0.0423 E-score.

In the case of AGGTGTCA, the binding signal worked out at 0.45238 ± 0.000134 E-score. With GTATCAGA the figure was 0.466 ± 0.0136 E-score; with GATCAAGC, 0.312 ± 0.00728 E-score; with TATTATGA, 0.207 ± 0.134 E-score.

Turning to ATACCCTC, the binding signal worked out at 0.441 ± 0.0106 E-score.

Consider ATCCGCTC, for which the binding signal came to 0.377 ± 0.0055 E-score. For GATTGATA, the binding signal is 0.381 ± 0.046 E-score. With CCGACCCA the figure was 0.155 ± 0.0833 E-score. With CGATCTTC the figure was 0.288 ± 0.0189 E-score; with GGATAACC, 0.297 ± 0.00525 E-score; with ATCCTTGG, 0.189 ± 0.0361 E-score.

Consider CTGAGCCC, for which the binding signal worked out at 0.161 ± 0.049 E-score. The figure for ATCACCGC is 0.191 ± 0.00595 E-score; for GATACTAC it is 0.432 ± 0.0131 E-score. With CTATCGAG the figure was 0.157 ± 0.0365 E-score; with CTGGGATC, 0.297 ± 0.0767 E-score.

As to CAGGGCGA, the binding signal was determined as 0.216 ± 0.0603 E-score. The figure for ATACCCAT is 0.393 ± 0.00746 E-score; for TATGATCA it is 0.25 ± 0.0234 E-score; for ATTGAATA it is 0.196 ± 0.0188 E-score.

Regarding GATCCCAC, the binding signal was determined as 0.379 ± 0.0379 E-score. The figure for CCCGTATC is 0.469 ± 0.0109 E-score; for TATATTCA it is 0.166 ± 0.0205 E-score; for ATATGTTC it is 0.334 ± 0.0471 E-score.

Turning to AGATCGCC, the binding signal is 0.288 ± 0.0356 E-score. With ATAGGGCG the figure was 0.158 ± 0.0277 E-score; with AATACATA, 0.242 ± 0.0372 E-score. Consider TCATCGGA, for which the binding signal is 0.176 ± 0.0293 E-score.

On to CTCGATGA, for which the binding signal is 0.165 ± 0.00668 E-score. The figure for CTATGAGA is 0.177 ± 0.0191 E-score; for CTATATAC it is 0.275 ± 0.0339 E-score. With GCAATATA the figure was 0.16 ± 0.0581 E-score; with AATACCAT, 0.296 ± 0.0291 E-score. The figure for GATATGCC is 0.427 ± 0.0454 E-score; for GATAGTGA it is 0.231 ± 0.0159 E-score. For CGATCTGA, the binding signal stood at 0.30169 ± 0.000148 E-score. On to AGGATATG, for which the binding signal came to 0.421 ± 0.00759 E-score.

Regarding ATATATCC, the binding signal worked out at 0.438 ± 0.0246 E-score. The figure for CATCGAAG is 0.178 ± 0.0656 E-score; for TCGATCCA it is 0.152 ± 0.142 E-score; for CTGGTCTA it is 0.201 ± 0.0694 E-score.

Take GTGTCGCA: the binding signal came out at 0.173 ± 0.106 E-score. For the sequence GCGATCGA, the binding signal was 0.199 ± 0.0473 E-score. With ACGTATAA the figure was 0.268 ± 0.0722 E-score.

With CATGATCC, the binding signal is 0.394 ± 0.00778 E-score. The figure for ACGGGTAT is 0.435 ± 0.0111 E-score; for AGGACACC it is 0.366 ± 0.0116 E-score. Regarding ACACCCTG, the binding signal is 0.321 ± 0.0135 E-score.

Regarding CAGATCTG, the binding signal stood at 0.216 ± 0.124 E-score. With GGGTGATA the figure was 0.4596 ± 0.00219 E-score. Regarding TCGGATCA, the binding signal is 0.4385 ± 0.00286 E-score. The figure for CGGCTCGA is 0.15 ± 0.146 E-score; for ATTAATCG it is 0.16 ± 0.0622 E-score; for ATTATCCA it is 0.176 ± 0.0268 E-score. Regarding GAATACCA, the binding signal worked out at 0.278 ± 0.0281 E-score. The figure for GATCATTA is 0.348 ± 0.0458 E-score; for GATCCTTA it is 0.342 ± 0.021 E-score. Turning to ACTATCAG, the binding signal came out at 0.217 ± 0.0215 E-score.

For GAGATATC, the binding signal stood at 0.442 ± 0.0368 E-score. The figure for AGGATAGG is 0.306 ± 0.0312 E-score. The figure for CTCTATCC is 0.216 ± 0.0113 E-score. With ATGTATCG the figure was 0.38 ± 0.0144 E-score; with ACCATCCG, 0.23 ± 0.0704 E-score.

Consider CGTGATCA, for which the binding signal came to 0.181 ± 0.00373 E-score. With CGTCTCAG the figure was 0.161 ± 0.0511 E-score; with GCGGATGA, 0.171 ± 0.0144 E-score.

Take AGATCAGA: the binding signal came out at 0.215 ± 0.0541 E-score.

As for GAACGATA, the binding signal turned out to be 0.383 ± 0.0174 E-score. For the sequence AGATATAA, the binding signal was determined as 0.261 ± 0.0786 E-score. With CGGATAGA the figure was 0.355 ± 0.012 E-score; with GAGTATCA, 0.47 ± 0.0248 E-score. The figure for AGATCCAT is 0.254 ± 0.00332 E-score; for ATTATCCG it is 0.351 ± 0.0414 E-score; for ATACTACC it is 0.23 ± 0.0327 E-score. Consider ATGGGGTA, for which the binding signal worked out at 0.163 ± 0.0446 E-score. As for ATACTTGC, the binding signal amounted to 0.215 ± 0.0473 E-score. Consider ATACTATC, for which the binding signal was 0.401 ± 0.0105 E-score. The figure for CGATATTC is 0.317 ± 0.0233 E-score; for GTATAAAC it is 0.185 ± 0.0191 E-score. With CTAATCTC the figure was 0.175 ± 0.0194 E-score.

In the case of ATTATACG, the binding signal came to 0.302 ± 0.0645 E-score. The figure for GCCGGATA is 0.409 ± 0.0137 E-score; for CTATCCGC it is 0.3601 ± 0.000778 E-score. The figure for ACAATACC is 0.318 ± 0.028 E-score.

GATCTCCA: the binding signal was 0.239 ± 0.0181 E-score. Regarding CAATCCCG, the binding signal was 0.155 ± 0.0636 E-score. Regarding AACACCAC, the binding signal amounted to 0.255 ± 0.026 E-score. Consider GGCGGGGA, for which the binding signal came out at 0.174 ± 0.14 E-score. Consider AATGGATA, for which the binding signal was 0.354 ± 0.0168 E-score. The figure for GATCCGAC is 0.389 ± 0.0403 E-score.
